Results taken from PubChem BioAssay AID2313 (Broad Institute, 2010).
Out of some 22,000 compounds screened, about 460 (2.1%) were called active. Inconclusive results (about 2%) are left out.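 How the source made its calls: active means mean inhibition across valid replicates above about 65% (limit read from the data); inconclusive means mean under the limit, yet half or more replicates past it; inactive means the rest.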 Shown is part of a subset that was picked to be rich in actives.

assay: Shh-driven Gli reporter inhibition – luminescence, Shh-LIGHT2 cells, Gli-luciferase, primary screen (AID 2313); settings: 30 h, stronger effect = higher value;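 further: pathway switched on by Shh-conditioned medium diluted 1 in 25 in low serum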

SMILES | inhibition
CCOC(=O)c1nnn2c1nc(N1CCN(c3ccccc3)CC1)c1ccccc12 | 37.6% (inactive)
COc1ccc(CCN=C2SCC(=O)N2Cc2ccccc2)cc1OC | 13.3% (inactive)
Cc1ccc(NC(=O)CC(=O)Nc2ccc(C)cc2)cc1 | -21.5% (inactive)
Cc1cc(C(=O)Nc2cccc3c2O[C@@H](CN(C)Cc2ccncc2)[C@@H](C)CN([C@@H](C)CO)C3=O)n(C)n1 | -8.53% (inactive)
Cc1ccc(-n2nnnc2-c2cnn(-c3ccccc3)c2C)cc1 | 88.7% (active)
CC(C)(C)c1ccc(Cn2c(=N)n(CC(=O)O)c3ccccc32)cc1 | -5.52% (inactive)
O=C(O)c1ccc(NS(=O)(=O)c2ccc3c4c(cccc24)C(=O)N3)cc1 | -9.19% (inactive)
C[C@@H]1CN([C@H](C)CO)C(=O)Cc2cc(NC(=O)Cn3cnnn3)ccc2O[C@H]1CN(C)CC1CCCCC1 | -28.8% (inactive)
CC(C)NC(=O)Nc1ccc2c(c1)CC(=O)N([C@H](C)CO)C[C@H](C)[C@H](CN(C)Cc1ccc3c(c1)OCO3)O2 | -12.2% (inactive)
COc1ccc(NC(=O)N(C)C[C@@H]2Oc3c(NC(=O)c4ccc(-c5nccs5)cc4)cccc3C(=O)N([C@H](C)CO)C[C@@H]2C)cc1 | 20.7% (inactive)
Cc1noc(C)c1S(=O)(=O)N(C)C[C@@H]1Oc2c(NS(=O)(=O)c3cn(C)cn3)cccc2C(=O)N([C@H](C)CO)C[C@@H]1C | -16% (inactive)
NC(=S)c1cnn2c(C(F)(F)F)cc(C(F)(F)F)nc12 | -19.5% (inactive)
COc1ccc(CNC(=O)c2c(C)oc3c2cc(OC(C)=O)c2ccccc23)cc1 | -2.05% (inactive)
C[C@@H]1CN([C@H](C)CO)C(=O)c2cccc(NC(=O)Nc3ccc4c(c3)OCO4)c2O[C@H]1CN(C)C(=O)Nc1ccc(F)cc1 | -8.45% (inactive)
O=S(=O)(NCCc1ccccc1)c1ccccc1 | -19.7% (inactive)
CC1OC(OC2C(OC3C(O[C@H]4CC[C@@]5(C)C(CC[C@]6(C)C5CC=C5[C@@H]7CC(C)(C)C[C@@H](O)[C@]7(C)CC[C@]56C)C4(C)C)OC(C(=O)O)C(O)C3O)OC(CO)C(O)C2O)C(O)C(O)C1O (stereo partly drawn) | 7.2% (inactive)
C=C1C2=CC(=O)O[C@@H](c3ccoc3)[C@]2(C)CCC1[C@@]1(C)C=CC(=O)C(C)(C)[C@@H]1CC(=O)OC (stereo partly drawn) | -0.584% (inactive)
Cc1ccc(S(=O)(=O)Nc2ccc3c(c2)C(=O)N([C@H](C)CO)C[C@H](C)[C@@H](CN(C)S(=O)(=O)c2cccs2)O3)cc1 | -5.89% (inactive)
Cc1ccoc1CC[N+](C)(C)C | -11.8% (inactive)
C[C@@H]1O[C@@H](Oc2cc(O)c3c(=O)c(O[C@@H]4O[C@@H](C)[C@H](O)[C@@H](O)[C@H]4O)c(-c4ccc(O)cc4)oc3c2)[C@H](O)[C@H](O)[C@H]1O | -11.3% (inactive)
CC1(C)CC[C@@]2(C(=O)O)C(C1)C1=CCC3[C@@]4(C)CC[C@H](O)C(C)(C)C4CC[C@@]3(C)[C@]1(C)C[C@H]2O (stereo partly drawn) | -24.6% (inactive)
C[C@H](CO)N1C[C@H](C)[C@@H](CN(C)Cc2ccc(C(F)(F)F)cc2)Oc2c(NC(=O)NC3CCCCC3)cccc2C1=O | 23.9% (inactive)
COc1ccc(NC(=O)Nc2cccc3c2O[C@H](CN(C)C(=O)Nc2cccc4ccccc24)[C@H](C)CN([C@H](C)CO)C3=O)cc1 | -19.9% (inactive)

SMILES | inhibition
C[C@@H]1CN([C@H](C)CO)C(=O)c2cc(NC(=O)CCN3CCOCC3)ccc2O[C@H]1CN(C)Cc1ccc(Oc2ccccc2)cc1 | -15% (inactive)
O=C(c1ccccc1)c1cnn(-c2ccc(Cl)cc2)n1 | 79.3% (active)
Cc1ccc(NC(=O)C2C3C=CC(C3)C2C(=O)O)cc1 (stereo not drawn) | -27.3% (inactive)
CCC/C=C/C=C/C1CC(O)C(O)C1C(=O)O (stereo not drawn) | -18% (inactive)
C1=C(c2cccs2)CC(c2cccs2)=NN=C1c1cccs1 | -1.01% (inactive)
S=C(NCC1CC1)Nc1ccc(Cl)cc1 | -35.4% (inactive)
O=C(NCCN1CCCCC1)Nc1cccc2ccccc12 | 48.1% (inactive)
O=C(NCCN1CCCCC1)Nc1cccc(Cl)c1 | 20.6% (inactive)
C=C1C(=O)O[C@H]2C3=C(C)C[C@H](OC(C)=O)C[C@]3(C)CC[C@@H]12 | -2.37% (inactive)
Cc1ccc(S(=O)(=O)Nc2ccc3c(c2)C(=O)N([C@H](C)CO)C[C@@H](C)[C@H](CN(C)Cc2ccccc2)O3)cc1 | 15.5% (inactive)
CNC[C@@H]1Oc2c(NC(=O)Nc3ccc(F)cc3)cccc2C(=O)N([C@@H](C)CO)C[C@@H]1C | 15.5% (inactive)
COCc1nc2c([nH]1)C(c1ccccc1COc1ccc(Cl)cc1)C(C#N)=C(N)O2 (stereo not drawn) | -16.6% (inactive)
C[C@H]1CN([C@@H](C)CO)C(=O)Cc2cc(NS(=O)(=O)c3ccc(F)cc3)ccc2O[C@H]1CN(C)Cc1ccc(C(F)(F)F)cc1 | 30.1% (inactive)
C[C@@H]1CN([C@H](C)CO)C(=O)c2cccc(NS(=O)(=O)c3ccc(Cl)cc3)c2O[C@H]1CN(C)C(=O)NC1CCCCC1 | -17% (inactive)
CS(=O)(=O)c1sc(C(=O)NC(=S)Nc2ccc(OC(F)(F)F)cc2)c2c1C=CCC2 | 42.2% (inactive)
Cc1noc(C)c1NC(=O)Nc1cccc2c1O[C@H](CN(C)S(C)(=O)=O)[C@H](C)CN([C@H](C)CO)C2=O | -13.4% (inactive)
C[C@@H]1CN([C@H](C)CO)C(=O)Cc2cc(NC(=O)CCCN(C)C)ccc2O[C@H]1CN(C)CC1CCCCC1 | 18.8% (inactive)
S=c1nc2c(cnn2-c2ccccc2)c(Nc2ccccc2)[nH]1 | -7.49% (inactive)
Oc1ccc(CN2CCCC2)c2cccnc12 | 85% (active)
O=c1n(Cc2ccccc2)c2ccccc2n1Cc1ccccc1 | 96.1% (active)
CCCC(=O)Nc1ncnc2c1ncn2C1O[C@@H]2COP(=O)(O)O[C@H]2[C@H]1OC(=O)CCC (stereo partly drawn) | -62.8% (inactive)
O=C(Cn1c(=O)n(-c2ccccc2)c(=O)c2cc(-c3ccccc3)sc21)c1cccs1 | -31.1% (inactive)
C[C@H](CO)N1C[C@H](C)[C@H](CN(C)CC2CC2)Oc2ccc(NS(=O)(=O)c3ccccc3)cc2CC1=O | -5.84% (inactive)

SMILES | inhibition
O=C(CSc1nnc2n1CCCN2)c1ccccc1 | -28.2% (inactive)
Cc1onc(-c2c(Cl)cccc2Cl)c1C(=O)N=S(C)(C)=O | -19% (inactive)
CC1(C)C2CC[C@]3(C)C(C(=O)C=C4[C@@H]5C[C@@](C)(C(=O)O)CC[C@]5(C)CC[C@]43C)[C@@]2(C)CC[C@@H]1O (stereo partly drawn) | 66.5% (active)
C=C1C(=O)OC2/C=C(\C)CC3C=C(CC/C=C(\C)CCC12)C(=O)O3 (stereo not drawn) | 39.9% (inactive)
Cc1ccc2nc(Nc3ccccc3)cc(C)c2c1 | 72.3% (active)
COc1ccc(NC(=O)Nc2cccc3c2O[C@H](CN(C)Cc2ccc(Cl)c(Cl)c2)[C@H](C)CN([C@@H](C)CO)C3=O)cc1 | 51.9% (inactive)
O=C1C=C(SCC(=O)c2ccccc2)SC(c2ccc(Cl)cc2)C1 (stereo not drawn) | 82.7% (active)
COc1ccc(CN(C)C[C@H]2OCCCC[C@@H](C)Oc3ccc(NC(=O)Nc4cccc5ccccc45)cc3C(=O)N([C@H](C)CO)C[C@@H]2C)cc1 | 17.8% (inactive)
COc1ccc(CN(C)C[C@H]2Oc3c(NC(=O)C4CC4)cccc3C(=O)N([C@@H](C)CO)C[C@H]2C)cc1 | -3.41% (inactive)
C[C@@H]1CN([C@H](C)CO)C(=O)Cc2cc(NS(=O)(=O)c3ccc(Cl)cc3)ccc2O[C@H]1CN(C)S(=O)(=O)c1cccs1 | -21.8% (inactive)
COc1ccc(NC(=O)Nc2ccc3c(c2)CC(=O)N([C@H](C)CO)C[C@H](C)[C@H](CN(C)Cc2ccncc2)O3)cc1 | 32.2% (inactive)
Cc1ccc(S(=O)(=O)N(C)C[C@@H]2Oc3c(NC(=O)C4CC4)cccc3C(=O)N([C@H](C)CO)C[C@H]2C)cc1 | -12.6% (inactive)
CCCN(C)C[C@@H]1OCCCC[C@@H](C)Oc2ccc(NS(=O)(=O)c3c(C)noc3C)cc2C(=O)N([C@H](C)CO)C[C@@H]1C | 35.2% (inactive)
Cc1ccc(S(=O)(=O)Nc2ccc3c(c2)C(=O)N([C@H](C)CO)C[C@H](C)[C@H](CN(C)S(=O)(=O)c2ccc(F)cc2)OCCCC[C@@H](C)O3)cc1 | -17.8% (inactive)
O=C(OC1=CC(=O)c2cccc3cccc1c23)c1ccccc1 | -20.2% (inactive)
COc1ccc(CN(C)C[C@H]2Oc3c(NS(=O)(=O)c4ccccc4)cccc3C(=O)N([C@H](C)CO)C[C@@H]2C)cc1 | -36.7% (inactive)
COc1ccc(S(=O)(=O)Nc2cccc3c2O[C@H](CN(C)C(=O)Nc2cccc4ccccc24)[C@H](C)CN([C@@H](C)CO)C3=O)cc1 | 46.2% (inactive)
COc1cc([C@H]2OC[C@H]3[C@@H]2CO[C@@H]3c2cc(OC)c(O[C@@H]3O[C@H](CO)[C@@H](O)[C@H](O)[C@H]3O)c(OC)c2)cc(OC)c1O | 2.06% (inactive)
C[C@H]1CN([C@@H](C)CO)C(=O)c2cccc(NS(=O)(=O)c3ccc(F)cc3)c2O[C@@H]1CN(C)Cc1ccncc1 | 3.57% (inactive)
COc1ccc(NC(=O)N(C)C[C@@H]2OCCCC[C@@H](C)Oc3ccc(NS(=O)(=O)c4c(C)noc4C)cc3C(=O)N([C@H](C)CO)C[C@@H]2C)cc1 | -43% (inactive)
C[C@@H]1CN([C@@H](C)CO)C(=O)c2cccc(NC(=O)Nc3ccc(F)cc3)c2O[C@H]1CN(C)Cc1ccc(-c2ccccc2)cc1 | 2.55% (inactive)
O=C(O)c1c(Br)c(Br)c(Br)c(Br)c1-c1c2ccc(=O)cc-2oc2cc(O)ccc12 | -5.58% (inactive)
